Results taken from ChEMBL document CHEMBL3988442, “University of Dundee, Small-Polar-MMV Screening Library” (2021).
About 13,000 (27%) of roughly 48,000 compounds showed an effect of 50% or more. The list shows a part of the results.

These molecules were tested on Wolbachia pipientis (assay: Anti-Wolbachia Cell-Based Screen). Conditions: 5 µM.
Type: functional
Parameters: scale not given: in the data most compounds retested in dose-response had high values

Compared with CCS(=O)(=O)N(C)C1CCN(Cn2ccc(-c3ccc(F)cc3)n2)CC1, CCN1CCC(NC(=O)N(C)Cc2csc3ccccc23)CC1 is higher in “Percent Effect” value: 1.424% for the first, 1.913% for the second.

Going from O=C(NC1(c2nccs2)CCCC1)c1cc(C2CC2)on1 to c1cnc2[nH]c(C3CCCC3)c(CN3CCOCC3)c2c1, the “Percent Effect” value rises from -6.868% to 96.59%.

Compared with Cc1noc(C)c1CS(=O)(=O)CC(=O)N1c2ccccc2CC1C (stereo not given), Cc1ncsc1C(=O)OCCN1CCCc2ccccc21 is higher in “Percent Effect” value: 25.49% for the first, 101.6% for the second.

Compared with O=C(Cc1ccc(F)cc1Cl)N1C[C@@H](CN2CCC(O)CC2)[C@@H](CO)C1, Cl.OC1CCN(Cc2c(C3CCCNC3)[nH]c3ncccc23)CC1 (stereo not given) is higher in “Percent Effect” value: -45.53% for the first, -8.296% for the second.

First: Cc1ncnc2c1CCN(C(=O)c1cccnc1)CC2
Second: Cc1nn(C(=O)c2cccnc2)c(C)c1C
The “Percent Effect” value of the first is lower: -9.06% for the first, 108.2% for the second.

Compared with COc1ccc(C(=O)n2nc(C)c(C)c2C)cc1, COc1ccccc1CN(C)c1nccc(-c2cn(C)nc2C)n1 is lower in “Percent Effect” value: 10.75% for the first, -7.113% for the second.

First: Cc1cccnc1NCCNc1cc(C(C)C)nc2ccnn12
Second: Cc1cc2nc(C(C)C)cc(NCCNc3ncccc3C)n2n1
The “Percent Effect” value of the first is lower: 101.8% for the first, 112.1% for the second.

First: CC(C)c1cc(NCC(O)c2ccccn2)n2nccc2n1 (stereo not given)
Second: CC(C)c1cc(NCC(O)CO)n2nccc2n1 (stereo not given)
The “Percent Effect” value of the first is higher: 16.27% for the first, 7.798% for the second.

First: Cc1cc(NCc2cccnc2)n2nc(C)cc2n1
Second: Cc1cc(NCCNc2ncccc2C)n2nc(C)cc2n1
The “Percent Effect” value of the first is lower: 12.04% for the first, 109.3% for the second.

Going from CC(=O)NCCNc1cc(C)nc2cc(C)nn12 to Cc1cc2nc(C(C)C)cc(NCC(c3ccccn3)N(C)C)n2n1 (stereo not given), the “Percent Effect” value rises from -17.81% to 15.65%.

First: CC(C)c1cc(NCC(C)N2CCCC2)n2nccc2n1 (stereo not given)
Second: c1cnc2[nH]c(C3CCCC3)c(CN3CCCCC3)c2c1
The “Percent Effect” value of the first is lower: -22.52% for the first, 61.56% for the second.

Going from CN1CCC(n2nc(Cc3cccc(Cl)c3)nc2Cn2ccnc2)CC1 to CCN1CCCC(c2c(-c3ccccc3)ncn2Cc2cccnc2)C1 (stereo not given), the “Percent Effect” value falls from -3.422% to -13.51%.

Compared with CCCn1nc(C(=O)NCCc2nnc3n2CCC3)ccc1=O, CC(C)C(NC(=O)NCC1(CO)CC1)c1nnc2n1CCC2 (stereo not given) is higher in “Percent Effect” value: 5.324% for the first, 14.94% for the second.

First: O=C1CCCN1CCc1noc(-c2ccc3[nH]cnc3c2)n1
Second: Cc1cc(C(=O)NCCN2CCCc3ccccc32)[nH]n1
The “Percent Effect” value of the first is lower: -10.57% for the first, -6.772% for the second.

Going from CCCOc1ccc(CNC2CCCc3c2cnn3CC)cc1OC (stereo not given) to CCn1ncc2c1CCCC2NCc1ccc(OC)c(C)c1 (stereo not given), the “Percent Effect” value falls from 1.181% to -3.93%.

First: Cc1cc(C)c(C(=O)NC2CCCc3nc(N(C)C)ncc32)cc1C (stereo not given)
Second: COc1ccc(CNC2CCCc3nc(N(C)C)ncc32)c(OC)c1 (stereo not given)
The “Percent Effect” value of the first is lower: -4.078% for the first, 113.1% for the second.

Going from COc1ccc(F)c(CNC2CCCc3nc(N(C)C)ncc32)c1 (stereo not given) to COc1ccc(OC)c(CNC2CCCc3nc(N(C)C)ncc32)c1 (stereo not given), the “Percent Effect” value rises from 96.62% to 105.7%.

Compared with CCn1ncc2c1CCCC2NCc1cc(Cl)c(OC)c(OC)c1 (stereo not given), COc1ccc2c(c1)C(NCCc1ncc(C)s1)CCCO2 (stereo not given) is higher in “Percent Effect” value: -1.567% for the first, 17.43% for the second.

Going from COc1cc(F)c(S(=O)(=O)NCc2ccnc(N(C)C)n2)cc1OC to COc1cc(CNc2cc(-c3ccoc3C)nn2CCO)ccc1F, the “Percent Effect” value rises from 0.6803% to 9.115%.

Compared with CCOC(C)c1nc(CN2CCC(C3OCCO3)CC2)cs1 (stereo not given), COCCN1CCC(c2nc3c([nH]2)CC(C)(C)CNC3=O)CC1 is lower in “Percent Effect” value: -5.348% for the first, -9.725% for the second.

Going from CN(CCc1nc2ccccc2c(=O)[nH]1)CCC(F)(F)F to CCc1ccc2nc(NCCCN(CCO)CCO)cc(C)c2c1, the “Percent Effect” value rises from -6.377% to 14.19%.

First: CNC(=O)C(C)(C)NC(=O)c1cc(COc2cccc(C(C)=O)c2)[nH]n1
Second: CC1CN(C(=O)c2ccnc(OCCN(C)C)c2)c2ccccc21 (stereo not given)
The “Percent Effect” value of the first is higher: 5.939% for the first, 5.142% for the second.

First: O=C(Nc1cccc(N2CCN(CC3CC3)CC2)c1)C1CCOC1 (stereo not given)
Second: CC1CCCN(Cc2c(C3CCOCC3)[nH]c3ncccc23)C1 (stereo not given)
The “Percent Effect” value of the first is higher: -7.118% for the first, -13.09% for the second.

Compared with CCN1CCN(C(=O)c2ccc3c(c2)NC(=O)CN3)[C@H]2CS(=O)(=O)C[C@H]21, CCO[C@H]1C[C@@H](O)C12CCN(S(=O)(=O)c1ccccc1OC)CC2 is lower in “Percent Effect” value: 7.083% for the first, -9.049% for the second.

Going from OC(CN(Cc1ccccc1)Cc1ccccn1)c1cccs1 (stereo not given) to Cn1cc(CN(Cc2ccccc2)CC(O)c2cccs2)cn1 (stereo not given), the “Percent Effect” value rises from -16.67% to -0.3984%.

Going from Cl.Cn1cc(CN(Cc2ccccc2)Cc2ccccn2)cn1 to Cn1cc(CN(Cc2ccccn2)Cc2ccccc2Cl)cn1, the “Percent Effect” value rises from 101.3% to 107.7%.

First: CCOc1cccc(CN(Cc2cnn(C)c2)CC(C)C)c1O
Second: CN(Cc1cnn(C)c1)C(=O)NC1CCN(Cc2ccccn2)CC1
The “Percent Effect” value of the first is higher: 5.177% for the first, -4.519% for the second.

Compared with COCCN(C/C=C/c1ccccc1)Cc1ccccn1, Cc1nn(C)cc1CN(Cc1ccccn1)Cc1ccccc1Cl is higher in “Percent Effect” value: -3.939% for the first, 76.4% for the second.

First: COc1cccc(S(=O)(=O)CCN2CCCC2c2ccc[nH]2)c1 (stereo not given)
Second: CS(=O)(=O)NCC1CCCN(Cc2ccc(F)c3cccnc23)C1 (stereo not given)
The “Percent Effect” value of the first is lower: -2.252% for the first, -1.722% for the second.

First: Cc1ncsc1C(=O)OCCN1CCCCCC1=O
Second: Cc1ncsc1C(=O)NCCN1CCCCCC1=O
The “Percent Effect” value of the first is higher: 115.8% for the first, 95.46% for the second.

Compared with Cc1ncsc1C(=O)NCCn1nc2ccccn2c1=O, Cc1ncsc1C(=O)NCCSCc1cccs1 is higher in “Percent Effect” value: -10.37% for the first, -6.016% for the second.

First: CC(C(=O)NCCCN1CCCCCC1=O)n1cncn1 (stereo not given)
Second: Cc1ncsc1C(=O)NCCCN1CCCCCC1=O
The “Percent Effect” value of the first is lower: -4.192% for the first, 91.19% for the second.

Compared with O=C(NCCN1CCCc2ccccc21)c1scnc1Cl, O=C(NCCN1CCCCC1)c1scnc1Cl is lower in “Percent Effect” value: 4.891% for the first, 1.584% for the second.

First: Cc1ncsc1CN(C)C(=O)C(CC(C)C)N1CCCCC1=O (stereo not given)
Second: Cc1ncsc1CCN(C)C(=O)CN1CCCCCC1=O
The “Percent Effect” value of the first is higher: 12.62% for the first, -1.63% for the second.

Going from COc1ccc(C(=O)N2CCC(Oc3ccccc3)(C(=O)O)CC2)o1 to O=C(CN1CCCCCC1)NCc1cccnc1Oc1ccccc1, the “Percent Effect” value rises from -6.202% to -1.634%.

First: CC(=O)NCc1nc(CCOc2ccc(Cl)cc2)no1
Second: NCc1cn(CC2CCCN(C(=O)NCc3ccc(Cl)cc3)C2)nn1 (stereo not given)
The “Percent Effect” value of the first is higher: -0.6631% for the first, -34.24% for the second.

Compared with COCCN1C(=O)CC(N2CCN(c3ccc(OC)cc3)CC2)C1=O (stereo not given), COc1cccc(OC)c1CN1CC(=O)N(c2ccc(C)cc2)CC1C (stereo not given) is higher in “Percent Effect” value: 6.624% for the first, 7.242% for the second.

Compared with Cc1nnc(N2C[C@@H](Oc3ccccn3)[C@H]3OCCC[C@H]32)s1.O=C(O)C(F)(F)F.O=C(O)C(F)(F)F, Cc1cnc(C)c(N2CCCC(CO)(Cc3ccccc3C)C2)n1 (stereo not given) is higher in “Percent Effect” value: -5.034% for the first, -4.771% for the second.

Going from COc1ccccc1Oc1ncccc1CNC(=O)C(C)CN (stereo not given) to COc1ccccc1N1CCC(CNCc2cccc(OC)c2OC)C1 (stereo not given), the “Percent Effect” value falls from 1.057% to 0.729%.

Compared with CCCS(=O)(=O)N1CCC2(CCCN(Cc3cccc(F)c3F)C2=O)C1 (stereo not given), CCCS(=O)(=O)N1CC(=O)N(Cc2cccc(OC)c2OC)CC(O)C1 (stereo not given) is higher in “Percent Effect” value: -35.96% for the first, 125.8% for the second.

First: COc1ccccc1S(=O)(=O)N1CCC2(CC1)[C@H](O)C[C@@H]2O
Second: CCS(=O)(=O)N1CC(=O)N(Cc2ccccc2OC)CC(O)C1 (stereo not given)
The “Percent Effect” value of the first is lower: -0.7897% for the first, 89.74% for the second.

First: CCCS(=O)(=O)N1CC(=O)N(Cc2ccccc2OC)CC(O)C1 (stereo not given)
Second: COc1ccccc1CN1CC(O)CN(S(=O)(=O)C(C)C)CC1=O (stereo not given)
The “Percent Effect” value of the first is lower: 89.31% for the first, 100.2% for the second.

First: COc1cccc(OC)c1CN1CC(O)CN(S(C)(=O)=O)CC1=O (stereo not given)
Second: COc1cccc(CN2CC(O)CN(S(C)(=O)=O)CC2=O)c1OC (stereo not given)
The “Percent Effect” value of the first is higher: 127.9% for the first, 96.57% for the second.

Going from COc1cccc(CN2CC3(CCNCC3)CCC2=O)c1OC to COc1ccccc1CN1C(=O)O[C@@H]2CN(C(C)C)C[C@@H]21, the “Percent Effect” value rises from -5.805% to 11.8%.

Compared with COc1c(F)cc(CN2CCC3(CC2)C(C(=O)O)CC(=O)N3C)cc1Cl (stereo not given), COCCN1CCN(Cc2c(C3CCNCC3)[nH]c3ncccc23)CC1.Cl is higher in “Percent Effect” value: 5.354% for the first, 66.52% for the second.

Compared with CS(=O)(=O)c1cccc(Cl)c1C(=O)NCCN1C(=O)CCC1=O, O=C(CCc1ccc(F)cc1)NS(=O)(=O)c1ccc2c(c1)OCCCO2 is higher in “Percent Effect” value: -4.304% for the first, 20.72% for the second.

First: COc1ccccc1CC(C)N(C)S(C)(=O)=O (stereo not given)
Second: COc1ccccc1CN1C(=O)O[C@@H]2CN(S(=O)(=O)N(C)C)C[C@@H]21
The “Percent Effect” value of the first is higher: 9.665% for the first, -2.255% for the second.

First: CCc1noc(C)c1C(=O)NCc1c(C)nn(CCOC)c1C
Second: CCc1ccc2nc(NCCOCCO)cc(C)c2c1
The “Percent Effect” value of the first is lower: -2.688% for the first, 107.5% for the second.

Going from CN(C)C(=O)N1C[C@H]2CC[C@@H]1CN(C1Cc3ccccc3C1)C2 to CN(Cc1ccon1)CC1CCOc2ccccc2C1 (stereo not given), the “Percent Effect” value falls from 7.395% to -13.25%.

Compared with CCc1ccc2nc(NCC(O)CO)cc(C)c2c1 (stereo not given), CC1CCCN(Cc2ccc(CNC(=O)NCc3ccon3)cc2)C1 (stereo not given) is higher in “Percent Effect” value: -9.237% for the first, -7.486% for the second.

Compared with NC(=O)C(NC(=O)CCc1ccc(Cl)s1)c1ccccc1 (stereo not given), Oc1ncccc1-c1nc(-c2cccc(CN3CCOCC3)c2)no1 is lower in “Percent Effect” value: 7.544% for the first, -1.647% for the second.

First: c1cc(-c2ccc3c(c2)C2(CCNCC2)CC3)ccn1
Second: c1cnc2[nH]c(C3CCNCC3)c(CN3CCOCC3)c2c1
The “Percent Effect” value of the first is lower: -17.91% for the first, 102.1% for the second.

First: Cl.c1cnc2[nH]c(C3CCCNC3)c(CN3CCCOCC3)c2c1 (stereo not given)
Second: CCN1CCN(Cc2c(C3CCCC3)[nH]c3ncccc23)CC1
The “Percent Effect” value of the first is lower: 94% for the first, 101.4% for the second.

Going from COCCn1ccnc1C1CCN(Cc2ccccc2C#N)CC1 to CC1CCCN(Cc2c(C3CC3)[nH]c3ncccc23)C1 (stereo not given), the “Percent Effect” value rises from -0.03291% to 97.08%.

Going from c1cnc(OCc2nnc3n2CCN(CC2CC2)C3)nc1 to OCC1CCCN(Cc2c(C3CCCC3)[nH]c3ncccc23)C1 (stereo not given), the “Percent Effect” value rises from -18.49% to 82.97%.
